Results reported in PubChem BioAssay (Tox21).
Unmarked numbers belong to inactive results. Results filed as inconclusive are left out. Activity calls are given as the source filed them. Calls follow the shape of the full dose curve.

What follows are compounds tested against Acetylcholinesterase (Homo sapiens) (UniProt P22303) (assay: Acetylcholinesterase (AChE) small molecule antagonists: colormetric cell-based qHTS assay (AID 1347395; also: nearly all actives have a fitted effect of over 30% in size)). Conditions: SH-SY5Y cells AChE activity, colorimetric (Ellman); series mostly up to 115 µM; activity, negative = inhibition: at the top concentration.
Sequence of Acetylcholinesterase (Homo sapiens) (P22303 whole entry, looked up): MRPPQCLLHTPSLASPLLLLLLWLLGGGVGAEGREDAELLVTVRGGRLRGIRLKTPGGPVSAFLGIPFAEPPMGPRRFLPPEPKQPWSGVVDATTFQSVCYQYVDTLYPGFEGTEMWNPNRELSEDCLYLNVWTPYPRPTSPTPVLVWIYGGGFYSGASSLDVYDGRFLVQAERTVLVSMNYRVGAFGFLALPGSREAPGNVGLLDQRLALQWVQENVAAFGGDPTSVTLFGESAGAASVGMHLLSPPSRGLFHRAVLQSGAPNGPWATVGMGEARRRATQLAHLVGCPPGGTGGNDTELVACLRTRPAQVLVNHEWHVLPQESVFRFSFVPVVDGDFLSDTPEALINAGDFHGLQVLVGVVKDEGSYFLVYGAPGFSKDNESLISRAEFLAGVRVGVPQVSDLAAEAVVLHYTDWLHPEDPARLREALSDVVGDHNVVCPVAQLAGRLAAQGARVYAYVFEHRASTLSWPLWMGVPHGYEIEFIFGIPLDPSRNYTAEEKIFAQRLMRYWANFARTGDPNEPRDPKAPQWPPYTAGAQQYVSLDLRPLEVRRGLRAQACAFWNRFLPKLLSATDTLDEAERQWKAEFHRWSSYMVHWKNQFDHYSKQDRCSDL
Procedure, shortened: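 In this cell-based qHTS, attached SH-SY5Y cells were treated with test chemicals for 30 min, after which acetylthiocholine hydrolysis was followed by DTNB colour development over 90 min at 37 C.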
% is scaled to controls: 0 for no effect and ±100 for the full control effect; potency is read from the fitted curve at half-maximal effect.

| SMILES | activity, negative = inhibition | Potency |
| --- | --- | --- |
| CC1=CC(=O)/C(=C(/C)O)C(=O)O1 | 0.279% |  |
| CCCCN(CCO)CCO | -0.558% |  |
| O=C(O)c1snc(Cl)c1Cl | -4.56% |  |
| CC1=C(/C=C/C(C)=C/C=C/C(C)=C/C(=O)Nc2ccc(O)cc2)C(C)(C)CCC1 |  | inactive |
| CC(C)S | -1.43% |  |
| O=S(=O)(O)c1ccc2nc(-c3ccccc3)[nH]c2c1 |  | inactive |
| CC1CCCCC1 | 0.506% |  |
| COC(=O)c1ccc(C)cc1 |  | inactive |
| Nc1cc(-c2ccncc2)c[nH]c1=O |  | inactive |
| NC(=O)c1ccc([N+](=O)[O-])cc1Cl |  | inactive |
| Clc1ccccn1 |  | inactive |
| CC(C)(C)C(=O)CCc1ccc(Cl)cc1 | 4.48% |  |
| Cc1cc(SC2=C(O)C[C@@](CCc3ccc(N)cc3)(C(C)C)OC2=O)c(C(C)(C)C)cc1CO | 3.48% |  |
| Cc1ccc2ccc(Cl)cc2n1 | 1.67% [at 52.9 µM] |  |
| CCCCC(CC)COC(=O)COc1ccc(Cl)cc1C (stereo not given) | -3.8% |  |
| O=S(c1cc(Cl)cc(Cl)c1O)c1cc(Cl)cc(Cl)c1O | -0.757% [at 52.9 µM] |  |
| CC1=CCC(=O)O1 | -0.242% |  |
| CC(=O)OC[C@H]1O[C@@](COC(C)=O)(O[C@H]2O[C@H](COC(C)=O)[C@@H](OC(C)=O)[C@H](OC(C)=O)[C@H]2OC(C)=O)[C@@H](OC(C)=O)[C@@H]1OC(C)=O |  | inactive |
| CCC=O | -0.921% |  |
| COc1nc(N)nc2nc[nH]c12 | -0.727% |  |

| SMILES | activity, negative = inhibition | Potency |
| --- | --- | --- |
| CCCCC(C)C(=O)O (stereo not given) | 0.852% |  |
| CCCCCCCCCCCCCC | -0.303% |  |
| CC(=O)C(C)C |  | inactive |
| Cc1cn([C@@H]2O[C@H](CO)[C@@H](O)[C@@H]2F)c(=O)[nH]c1=O | -1.67% [at 52.9 µM] |  |
| CC(C)(C)CC(=O)OCC(=O)[C@@]1(O)CC[C@H]2[C@@H]3CCC4=CC(=O)C=C[C@]4(C)[C@H]3[C@@H](O)C[C@@]21C | 0.372% [at 52.9 µM] |  |
| CCN(CC)CCOC(=O)C1(C2CCCCC2)CCCCC1 | -3.7% [at 52.9 µM] |  |
| O=[N+]([O-])c1ccc(Oc2ccc([N+](=O)[O-])cc2)cc1 | -5.3% |  |
| CCCCCCCCCCCCCCO |  | inactive |
| O=C1Nc2ccccc2C1(c1ccc(O)cc1)c1ccc(O)cc1 |  | inactive |
| Cc1cc(Cc2cc(C)cc(C(C)(C)C)c2O)c(O)c(C(C)(C)C)c1 |  | inactive |
| COc1ccc(NC(=O)CC(C)=O)cc1 | 4.72% |  |
| Cc1ccc2c(ccc3ccccc32)c1 | -1.94% |  |
| Cc1ccc(S(=O)(=O)NCl)cc1 |  | inactive |
| CC[C@]12CCCN3CCc4c(n(c5ccccc45)[C@@](O)(C(=O)OC)C1)[C@@H]32 |  | inactive |
| CC1=CCC(C(C)(C)O)CC1 (stereo not given) |  | inactive |
| SCCc1cnccn1 | -0.327% |  |
| CCCCCC[C@@H](O)C/C=C\CCCCCCCC(=O)O | -0.783% |  |
| COc1cc(C(=O)OC(COCCC(C)C)CN2CCOCC2)cc(OC)c1OC (stereo not given) | -0.0231% [at 52.9 µM] |  |
| O=C1c2c(O)ccc(Nc3ccc(CCO)cc3)c2C(=O)c2c([N+](=O)[O-])ccc(O)c21 |  | 8.94 µM (active) |
| C/C=C(/C(=C/C)c1ccc(O)cc1)c1ccc(O)cc1 | 1.14% [at 52.9 µM] |  |

What follows are compounds tested against Acetylcholinesterase (Homo sapiens) (UniProt P22303) (assay: Acetylcholinesterase (AChE) small molecule antagonists: enzyme-based qHTS assay (AID 1347397; also: nearly all actives have a fitted effect of over 55% in size)). Conditions: Potency: AChE enzyme activity inhibition; outcome: AChE enzyme activity inhibition; series mostly up to 115 µM; activity change, negative = inhibition: at the top concentration.
Procedure, shortened: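 rhAChE 50 mU/mL (dispensed) + cpd or DMSO, 30 min RT; add DTNB/acetylthiocholine cocktail, 10 min RT; colorimetric thiocholine readout. qHTS, 1536-well format.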

| SMILES | activity change, negative = inhibition | Potency |
| --- | --- | --- |
| CC1=CC(=O)/C(=C(/C)O)C(=O)O1 | -0.265% |  |
| CCCCN(CCO)CCO | 1.32% |  |
| O=C(O)c1snc(Cl)c1Cl | -0.0279% |  |
| CC1=C(/C=C/C(C)=C/C=C/C(C)=C/C(=O)Nc2ccc(O)cc2)C(C)(C)CCC1 | -11.7% |  |
| CC(C)S | 1.07% |  |
| O=S(=O)(O)c1ccc2nc(-c3ccccc3)[nH]c2c1 |  | inactive |
| CC1CCCCC1 | 0.265% |  |
| COC(=O)c1ccc(C)cc1 |  | inactive |
| Nc1cc(-c2ccncc2)c[nH]c1=O |  | inactive |
| NC(=O)c1ccc([N+](=O)[O-])cc1Cl |  | inactive |
| Clc1ccccn1 |  | inactive |
| CC(C)(C)C(=O)CCc1ccc(Cl)cc1 | 1.66% |  |
| Cc1cc(SC2=C(O)C[C@@](CCc3ccc(N)cc3)(C(C)C)OC2=O)c(C(C)(C)C)cc1CO | 2.63% |  |
| Cc1ccc2ccc(Cl)cc2n1 | 0.812% [at 53 µM] |  |
| CCCCC(CC)COC(=O)COc1ccc(Cl)cc1C (stereo not given) | -0.903% |  |
| O=S(c1cc(Cl)cc(Cl)c1O)c1cc(Cl)cc(Cl)c1O | 1.35% [at 53 µM] |  |
| CC1=CCC(=O)O1 | 1.89% |  |
| CC(=O)OC[C@H]1O[C@@](COC(C)=O)(O[C@H]2O[C@H](COC(C)=O)[C@@H](OC(C)=O)[C@H](OC(C)=O)[C@H]2OC(C)=O)[C@@H](OC(C)=O)[C@@H]1OC(C)=O |  | inactive |
| CCC=O | 0.438% |  |
| COc1nc(N)nc2nc[nH]c12 | -0.848% |  |

| SMILES | activity change, negative = inhibition | Potency |
| --- | --- | --- |
| CCCCC(C)C(=O)O (stereo not given) | -0.694% |  |
| CCCCCCCCCCCCCC | 1.24% |  |
| CC(=O)C(C)C |  | inactive |
| Cc1cn([C@@H]2O[C@H](CO)[C@@H](O)[C@@H]2F)c(=O)[nH]c1=O | 0% [at 53 µM] |  |
| CC(C)(C)CC(=O)OCC(=O)[C@@]1(O)CC[C@H]2[C@@H]3CCC4=CC(=O)C=C[C@]4(C)[C@H]3[C@@H](O)C[C@@]21C | 0.415% [at 53 µM] |  |
| CCN(CC)CCOC(=O)C1(C2CCCCC2)CCCCC1 | -1.94% [at 53 µM] |  |
| O=[N+]([O-])c1ccc(Oc2ccc([N+](=O)[O-])cc2)cc1 | 0.811% |  |
| CCCCCCCCCCCCCCO |  | inactive |
| O=C1Nc2ccccc2C1(c1ccc(O)cc1)c1ccc(O)cc1 |  | inactive |
| Cc1cc(Cc2cc(C)cc(C(C)(C)C)c2O)c(O)c(C(C)(C)C)c1 |  | inactive |
| COc1ccc(NC(=O)CC(C)=O)cc1 | 2.15% |  |
| Cc1ccc2c(ccc3ccccc32)c1 | -0.136% |  |
| Cc1ccc(S(=O)(=O)NCl)cc1 |  | inactive |
| CC[C@]12CCCN3CCc4c(n(c5ccccc45)[C@@](O)(C(=O)OC)C1)[C@@H]32 |  | inactive |
| CC1=CCC(C(C)(C)O)CC1 (stereo not given) |  | inactive |
| SCCc1cnccn1 | 0.139% |  |
| CCCCCC[C@@H](O)C/C=C\CCCCCCCC(=O)O | -10.4% |  |
| COc1cc(C(=O)OC(COCCC(C)C)CN2CCOCC2)cc(OC)c1OC (stereo not given) | 0.443% [at 53 µM] |  |
| O=C1c2c(O)ccc(Nc3ccc(CCO)cc3)c2C(=O)c2c([N+](=O)[O-])ccc(O)c21 |  | 20 µM (active) |
| C/C=C(/C(=C/C)c1ccc(O)cc1)c1ccc(O)cc1 | -9.23% [at 53 µM] |  |
